Laboratory results as given in PubChem BioAssay AID2283109 (EPA ToxCast).
The source made the active and inactive calls. Rule for the calls: active = hit-call score of the fitted dose curve at least 0.9, where 1 is the maximum; inactive = score below 0.9.

Each compound was assayed against human CYP3A5, CYP3A5 (gene 1577) (UniProt P20815) (assay: NVS_ADME_hCYP3A5: NovaScreen (NVS) CYP450-related Enzyme Activity (ADME) Assay for human CYP3A5).
Description: NVS_ADME_hCYP3A5 is a biochemical, single-readout assay that uses extracted gene-proteins in a cell-free assay. Measurements were taken 0.5 hour after chemical dosing in a 96-well plate.NVS_ADME_hCYP3A5 is one of one assay component(s) measured or calculated from the NVS_ADME_hCYP3A5 assay. It is designed to make measurements of enzyme activity, a form of enzyme reporter, as detected with fluorescence intensity signals by Fluorescence technology.Data from the assay component NVS_ADME_hCYP3A5 was analyzed into 1 assay endpoint. This assay endpoint, NVS_ADME_hCYP3A5, was analyzed in the positive analysis fitting direction relative to Acetonitrile as the negative control and baseline of activity. Using a type of enzyme reporter, loss-of-signal activity can be used to understand changes in the enzymatic activity as they relate to the gene CYP3A5. Furthermore, this assay endpoint can be referred to as a primary readout, because this assay has produced multiple assay endpoints where this one serves a enzymatic activity function. To generalize the intended target to other relatable targets, this assay endpoint is annotated to the cyp intended target family, where the subfamily is xenobiotic metabolism.
Binding assays used specific radioligands (tritiated, iodinated) with non-radioactive competitive displacement ligands in agonist or antagonist protocols (as indicated) and various reference compounds and inhibitors to titrate specific binding to receptors and transporters. Most enzyme assays (CYPs, kinases, phosphatases, proteases, HDACs) used recombinant protein and specific substrates (fluorescence mostly, some colorimetric and radioactive) and inhibitors, followed by a biochemical separation of substrate and product. All assays for the biochemical HTS were initially run in duplicate at a single concentration (10 uM for CYP450 assays and 25 uM for all others). […]

Sequence of human CYP3A5, CYP3A5 (gene 1577) (P20815 whole entry, looked up): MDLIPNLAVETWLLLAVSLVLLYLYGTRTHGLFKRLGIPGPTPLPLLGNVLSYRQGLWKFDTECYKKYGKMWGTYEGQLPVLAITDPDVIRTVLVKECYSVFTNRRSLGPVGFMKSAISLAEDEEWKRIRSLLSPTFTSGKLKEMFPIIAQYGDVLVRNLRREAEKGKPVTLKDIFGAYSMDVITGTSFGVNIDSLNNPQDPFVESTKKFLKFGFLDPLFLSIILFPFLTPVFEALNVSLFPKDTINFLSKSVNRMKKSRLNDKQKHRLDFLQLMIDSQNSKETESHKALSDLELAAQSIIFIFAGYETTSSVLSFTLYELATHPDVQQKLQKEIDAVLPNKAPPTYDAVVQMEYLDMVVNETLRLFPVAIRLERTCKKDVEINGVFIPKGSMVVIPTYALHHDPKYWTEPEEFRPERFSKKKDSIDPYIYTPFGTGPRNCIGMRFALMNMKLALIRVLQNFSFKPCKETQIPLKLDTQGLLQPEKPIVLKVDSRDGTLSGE

| SMILES | outcome | AC50 |
| --- | --- | --- |
| COC(=O)Nc1cccc(OC(=O)Nc2cccc(C)c2)c1 | inactive | – |
| COP(=S)(OC)Oc1ccc(Sc2ccc(OP(=S)(OC)OC)cc2)cc1 | – | 13.5 µM (active) |
| Clc1ccc(C2(Cn3cncn3)CC(Br)CO2)c(Cl)c1 (stereo not drawn) | – | 0.557 µM (active) |
